{
  "source": "PubChem BioAssay AID2221",
  "about": "(Broad Institute, 2009)",
  "note": "The whole screen tested about 290,000 compounds, of which about 2,200 (0.76%) were called active. The sample holds actives, similar compounds and a random draw of the others, so the mix is not that of the screen. Rule as the data show it: active = inhibition above about 30%; inconclusive = no clear call, values can overlap the other calls; inactive = below that.",
  "data": [
    {"molecular_target": "Protein RecA (Mycobacterium tuberculosis (strain ATCC 25618 / H37Rv)) (UniProt P9WHJ3)", "sequence (P9WHJ3 whole entry, looked up)": "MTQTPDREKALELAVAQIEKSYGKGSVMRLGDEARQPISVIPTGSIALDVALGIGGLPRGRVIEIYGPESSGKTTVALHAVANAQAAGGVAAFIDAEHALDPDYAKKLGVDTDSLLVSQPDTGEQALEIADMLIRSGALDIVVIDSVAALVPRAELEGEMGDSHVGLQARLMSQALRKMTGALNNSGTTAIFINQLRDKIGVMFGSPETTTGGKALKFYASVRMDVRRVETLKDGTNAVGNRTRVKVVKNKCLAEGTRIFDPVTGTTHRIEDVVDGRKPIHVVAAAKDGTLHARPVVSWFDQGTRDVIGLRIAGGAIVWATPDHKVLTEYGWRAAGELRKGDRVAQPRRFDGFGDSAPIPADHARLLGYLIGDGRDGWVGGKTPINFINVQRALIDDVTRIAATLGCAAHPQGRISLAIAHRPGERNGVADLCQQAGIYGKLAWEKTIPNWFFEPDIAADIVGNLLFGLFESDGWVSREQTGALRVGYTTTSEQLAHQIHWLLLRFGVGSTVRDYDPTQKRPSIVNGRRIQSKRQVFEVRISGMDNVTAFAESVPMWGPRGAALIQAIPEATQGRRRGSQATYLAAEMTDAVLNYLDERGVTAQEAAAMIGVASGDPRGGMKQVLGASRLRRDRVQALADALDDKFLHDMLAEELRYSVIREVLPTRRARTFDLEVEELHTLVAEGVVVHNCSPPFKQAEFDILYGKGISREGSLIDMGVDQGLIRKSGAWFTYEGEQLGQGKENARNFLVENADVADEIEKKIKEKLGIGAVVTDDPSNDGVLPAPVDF", "test": "Mtb RecA intein splicing inhibitors, primary screen, biochemical, fluorescence, HTS (AID 2221);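 also: 0% = vehicle wells and 100% = reference inhibitor control wells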", "conditions": "cell-free RecA intein splicing, hits give high values, concentration not given here", "values": [
      {"smiles": "CCN(CCNC(=O)C1=C(C)C(=O)OC12CCC(C)CC2)c1ccccc1", "note": "(centres undefined)", "inhibition": "-9.04% (inactive)"},
      {"smiles": "CCOC(=O)c1ccc(Nc2cc3ccccc3c(=O)[nH]2)cc1", "inhibition": "62.4% (active)"},
      {"smiles": "Cc1cc(C)nc(Nc2cc([N+](=O)[O-])ccc2C)n1", "inhibition": "-2.26% (inactive)"},
      {"smiles": "Cc1c(-c2nn(C)c(=O)c3ccccc23)oc2ccc(F)cc2c1=O", "inhibition": "88.2% (active)"},
      {"smiles": "C/C(=N\\NC(=O)COc1ccc(C)cc1[N+](=O)[O-])c1ccc2c(c1)OCCO2", "inhibition": "1.11% (inactive)"},
      {"smiles": "Cc1cc(C)n2nc(SCC(N)=O)nc2n1", "inhibition": "-1.48% (inactive)"},
      {"smiles": "Cc1[nH]n(-c2cccc(Cl)c2)c(=O)c1-c1ccc(Cl)cc1", "inhibition": "8.51% (inactive)"},
      {"smiles": "O=C(CCCN=C1NS(=O)(=O)c2ccccc21)OCC(=O)c1ccc(F)c(F)c1", "inhibition": "0.337% (inactive)"},
      {"smiles": "CC/C(=N\\NC(=O)c1c(C)nc2ccccn12)c1ccc(Cl)cc1", "inhibition": "-3.74% (inactive)"},
      {"smiles": "COCc1[nH]nc2c1C(C1C=CCCC1)C(C#N)=C(N)O2", "note": "(centres undefined)", "inhibition": "-0.266% (inactive)"},
      {"smiles": "Cc1ccc(F)cc1NC(=O)Cc1nn(C)c(=O)c2ccccc12", "inhibition": "-33.8% (inactive)"},
      {"smiles": "COc1ccc(NC(=O)c2cc(-c3ccc(C)cc3)on2)cc1", "inhibition": "-0.468% (inactive)"},
      {"smiles": "CCOC(=O)C(C)n1cnc2c(nnn2-c2ccc(F)cc2)c1=O", "note": "(centres undefined)", "inhibition": "-0.542% (inactive)"},
      {"smiles": "Nc1nc(-c2ccccc2)cc(-c2ccccc2)n1", "inhibition": "6.87% (inactive)"},
      {"smiles": "CC(Oc1cc2oc(=O)c3c(c2cc1Cl)CCCC3)C(=O)NCc1ccncc1", "note": "(centres undefined)", "inhibition": "0.148% (inactive)"},
      {"smiles": "CCN(CC)CCNC(=O)c1sc2ncn(CC(=O)Nc3ccc(C)c(Cl)c3)c(=O)c2c1C", "inhibition": "-0.641% (inactive)"},
      {"smiles": "S=c1[nH]nc(-c2ccc(Cl)cc2)n1CC1CCCO1", "note": "(centres undefined)", "inhibition": "-1.85% (inactive)"},
      {"smiles": "O=C1c2cccc3c([N+](=O)[O-])ccc(c23)C(=O)N1CC1CCCO1", "note": "(centres undefined)", "inhibition": "-70.4% (inactive)"},
      {"smiles": "CCCNC(=O)CSc1nc(Cc2ccccc2)nc2ccccc12", "inhibition": "15.4% (inactive)"},
      {"smiles": "CCOC(=O)c1cc(NC(=O)c2ccc(Cl)cc2)c(=O)oc1-c1ccccc1", "inhibition": "-0.694% (inactive)"},
      {"smiles": "O=C(O)c1cccc(S(=O)(=O)Nc2ccc(O)cc2Sc2nc3ccccc3s2)c1", "inhibition": "-3.82% (inactive)"},
      {"smiles": "COc1ccccc1NC(=O)/C=C/C(=O)O", "inhibition": "-1.49% (inactive)"},
      {"smiles": "CCOC(=O)C1=C(c2ccc(OC)cc2)C(=O)c2ccccc2C1=O", "inhibition": "83.5% (active)"},
      {"smiles": "O=[N+]([O-])c1ccc(N2CCN(c3ccc(F)cc3)CC2)cn1", "inhibition": "0.617% (inactive)"},
      {"smiles": "Cc1nnc(SCC(=O)N2CCOCC2)[nH]c1=O", "inhibition": "-0.0115% (inactive)"},
      {"smiles": "COc1ccc(-c2csc(Nc3ccc(O)cc3)n2)cc1", "inhibition": "33.3% (active)"},
      {"smiles": "Cc1nn(CC(=O)NC2CCCCC2)c(=O)c2cccn12", "inhibition": "-1.92% (inactive)"},
      {"smiles": "O=C(Oc1ccc(Br)cc1C(=S)N1CCOCC1)c1cccc([N+](=O)[O-])c1", "inhibition": "32.3% (active)"},
      {"smiles": "CCN(CC)S(=O)(=O)c1ccc(Cl)c(NC(=O)c2ccncc2)c1", "inhibition": "-0.0873% (inactive)"},
      {"smiles": "CCOC(=O)C(CC)Sc1ncnc2c1nnn2-c1ccc(F)cc1", "note": "(centres undefined)", "inhibition": "36.6% (active)"},
      {"smiles": "O=c1oc2ccccc2cc1-c1csc(Nc2ccc(O)cc2)n1", "inhibition": "-3.92% (inactive)"},
      {"smiles": "Cc1[nH]n(C)c(=O)c1C(=O)c1c(-c2c(Cl)cccc2Cl)noc1C", "inhibition": "77.1% (active)"},
      {"smiles": "O=C(CCCN1C(=O)/C(=C\\c2ccccc2)SC1=S)Nc1ccccc1O", "inhibition": "-1.47% (inactive)"},
      {"smiles": "Cc1cc(C(=O)N/N=C/c2ccccc2[N+](=O)[O-])c(C)o1", "inhibition": "-1.48% (inactive)"}
    ]}
  ]
}
